Results on 57 sequences are retold here after the supplement of paper PMC11417369.

Whole data set: some 25,000 sequences, median “ln(normalized median fluorescence intensity)” near 6.7, cut for the highest 2% near 10. The full list was thinned out, with the highest values kept by preference.

The test system of the assay is PfHDP1 homeodomain (GST-tagged). Put plainly: gcPBM binding intensity (ln(normalized median fluorescence intensity)); higher = stronger DNA binding. An outline of the steps: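 Using an Agilent 4 × 180k array, primer-extended double-stranded 36-bp intergenic genomic probes and negative controls were exposed for 1 h to GST-fused P. falciparum DNA-binding domains expressed in E. coli. Binding was carried out in 1× PBS with 1% milk, 0.2 mg/ml BSA, 0.5% salmon testes DNA and 0.03% Triton X-100, and protein was detected with Alexa488 anti-GST antibody and a 488 nm scan. Binding intensity is the highest Masliner-normalised natural-log median intensity across replicate spots of either probe orientation.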
As to “ACATCATAAAATTTATGTACACATTTTTAATTATAC [XGTACX_site7759]”, the “gcPBM binding intensity (ln)” value was 6.51.
Next, “AATGTATTCTCTCATGCACACTTTCTTTAAGGGACC [CACACA_site5245]”: 8.87; “AATATAATATAATGCACACATAAAAAAAAAAAAATC [CACACA_site1303]”: 10.6; “AAATAAAGAATATAAATACACACTTAAATATATATT [CACACA_site4007]”: 6.44.
The same measure for “GTCTCCTTTATTTTTGGTACAGATAAGATAAAAGGA [XGTACX_site1591]”: 6.46.
The same measure for “TTTATATTTTATAAATTATTCATAAATATATTTGTA [TGCATGCA_negctrl_site175]”: 6.34; for “TAAATTATAAATTGCACACATATTTTTATATTTATA [CACACA_site2976]”: 10.2.
In the case of “AAAATATTTATATTTACACACACATAATACATATAT [CACACA_site32]”, the “gcPBM binding intensity (ln)” value was 6.84.
For the sequence “TTACACAAACAAATTATGGACACATAAGTAAAAGGA [CACACA_negctrl_site1622]”, the “gcPBM binding intensity (ln)” value was 6.97.
The same measure for TATATTTTATATATGGTGCAACTTTTATTTAAATAA: 10.7; for CAATAAATCGAAATCGTGCACGGACACATGCAGTAG: 10.9.
Take “CACTGTAAATAGAAAGTGCAAAAATTGTAAATAAAA [GTGCAC_site9980]”: the “gcPBM binding intensity (ln)” value came out at 9.
The same measure for “ATATATATATATATATGTACATATTTATATTGTAAA [XGTACX_site8878]”: 9.35.
Next, “AGGAAATTTGTTATTGCACACAAATTTTTCTTTTTT [CACACA_site8732]”: 9.48.
Next, ATATATATATATATTGTGCACAAAAAAAAATAAGCA: 10.7; “GATAATGAATGATGCACACTAAAAATATTCTACAAC [CACACA_site3622]”: 8.94; “TTTGTGTTGTATTTTTGTACATAAAATAAACTTAAA [XGTACX_site4637]”: 6.65.
Regarding “AAAAAATAGAATATGGGTACTAAAAAGATACAAACA [XGTACX_site4464]”, the “gcPBM binding intensity (ln)” value stood at 6.84.
Next, TTTTTAATATATTAGGTGCACAATAATACACTTTAT: 10.3.
“GATGTTCATCACTACACACACAAAGAAATATAAATA [CACACA_site7294]”: the “gcPBM binding intensity (ln)” value is 6.57.
Next, “AAATGTGAACTATAATAATTTCAACGTCTGATATAA [TGCATGCA_negctrl_site440]”: 5.94; “TCAAAAAATATATTTGCACACTCAAAAAAAAAAAAA [CACACA_site860]”: 10.2.
The same measure for “CAAAAAAAGAAAGCTACACACATTTATGTGCTATAT [CACACA_site2777]”: 6.72; for “CTTTGTAGTATATTAACACACAACTGTTTATAATAT [CACACA_site6038]”: 6.53; for “GTGGACGAAATAGTTGTAAATTTATGTGCAAACCTC [XGTACX_negctrl_site564]”: 11.2.
Next, “TTTTTTTTTGTTAAAGTGCATATATTAAATTTTCCT [GTGCAC_site9677]”: 7.82; “CAAATATATATGTTCACACATATAATTATTGTGAAA [CACACA_site4190]”: 6.4; “TTTTCATTTTTCTTTACACACATATATATATATATA [CACACA_site2236]”: 9.23.
As to “TATATATATATATATACATGCATATTTTTTATTTTT [TGCATGCA_site464]”, the “gcPBM binding intensity (ln)” value came out at 9.46.
Next, “TAATATTCAATTATACGTACACATATATATATATAT [XGTACX_site4245]”: 9.22.
The same measure for “TTATAAAAAATTTTAGTGCATATATGATTTATATAT [GTGCAC_site9831]”: 9.44; for “TAAGAAATAAATAGTACACACATAGACACCCACCGA [CACACA_site1516]”: 7.1; for “CAGTTAATGTTGGTACTTTATATAAAAATGATATGA [CACACA_negctrl_site1600]”: 6.67.
Next, “TTTTTTTCAATATTTGCACACGATTATAATATTTAA [CACACA_site2237]”: 10.3; “AAATAAATCTTATGCACACAAATAATTAATTAAACA [CACACA_site1693]”: 10.7; “ATGCACTCATTGTGCACACGCATATTACGAAAAGAA [CACACA_site2638]”: 10.8.
With “ATTTAGAAAAATAAAACACACATATATCTGTAAATA [CACACA_site6119]”, the “gcPBM binding intensity (ln)” value came out at 6.53.
“TTCCAAAAAATTATTACACACATATGGGCACATATA [CACACA_site679]”: the “gcPBM binding intensity (ln)” value came to 6.54.
Next, “CATTTATATAAAGAATGTACACACAGAAATGCACAC [XGTACX_site4718]”: 9.03.
Next, “AAAAGGAGAAATATTGCACACGTGCAAAATGGTATG [CACACA_site4300]”: 11; “TCTTTTCTTTTGTGTGTGCACATATAAGCATGAAAC [GTGCAC_site9910]”: 10.4.
Next, “TAAATTATAATATGCACACAAAATGTTATATTAAAA [CACACA_site376]”: 9.55; “TTTTTAAAAAATAAGAAAAAATAAATATATTACAAA [XGTACX_negctrl_site191]”: 6.58; “TTCTATTTTATATGTGCACACATATACACCCACAAA [CACACA_site1130]”: 10.9.
For “ATATACTTATATATTGCACACATCTAATATTTTGAA [CACACA_site3165]”, the “gcPBM binding intensity (ln)” value turned out to be 10.5.
The same measure for “CTAAATTGTTAATAGAGTACATTTGTATAATATAAG [XGTACX_site594]”: 6.44; for “TAAATTATATTATGCACACTTAAAAATATATTTAAC [CACACA_site3512]”: 9.29.
Next, “TCTTTTAACACATGTGATATTATTTAATAACAATAA [CACACA_negctrl_site339]”: 6.51; “GAACAAATTAAATAGGTGCATTAACATGTTCTATTT [GTGCAC_site9729]”: 10.1.
Next, “AGAAAAAAAATGTATACACACAAATATAAAGAAGGA [CACACA_site3806]”: 7.09.
In the case of “GGGTTTTTAAAATGTAGTACATATGTAAACATCAAA [XGTACX_site1262]”, the “gcPBM binding intensity (ln)” value stood at 6.7.
For the sequence “AATAATAAAAAATATACACACATATATAAATAAATA [CACACA_site6164]”, the “gcPBM binding intensity (ln)” value came out at 6.35.
Consider “ATTATGTTATTATTTTGTACACATAAATAATACGTT [XGTACX_site816]”, for which the “gcPBM binding intensity (ln)” value is 6.61.
In the case of “ATATGCACTTTTTGCACACGTATGAATAACAAAATA [CACACA_site1810]”, the “gcPBM binding intensity (ln)” value stood at 11.2.
The same measure for “TAAAATAGAAATATATGTACATATATATATGTATAT [XGTACX_site4134]”: 6.4.
The same measure for “AAAAATATTTAAAATACACACATATCTATAATATAT [CACACA_site7032]”: 6.36; for “AAAAAAAAAAGACATGCATACGCTAATTTTTAGTTG [TGCATGCA_site300]”: 5.98.
